Our source for the AC50 and outcome values is PubChem BioAssay (EPA / NIEHS).

Inconclusive results are not listed. Active and inactive are the calls of the source. How the source made its calls: active means hit-call score of the fitted dose curve at least 0.9, where 1 is the maximum; inconclusive means response in the unintended direction; inactive means score below 0.9.

The nature of assay [1]: TOX21_p53_BLA_p2_viability: Viability Assessment in the Tox21 HCT-116 p53 Agonism Beta-lactamase Assay, Phase 2 (AID 2283591).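 Further: compound exposure lasted 16 h at 37 °C; actives lower the ATP signal meaning cytotoxicity.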 The essentials: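 HCT116 p53-bla cells, 4000/well, dosed after 5 h plating (217-fold dilution of DMSO stocks) and incubated 16 h at 37C. Viability taken as cellular ATP by CellTiter-Glo luminescence after 30 min RT; signal loss marks cytotoxicity.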

For assay [2], the target named is Cellular tumor antigen p53 (Homo sapiens) (UniProt P04637). The experiment in a line: TOX21_p53_BLA_p2_ratio: Tox21 HCT-116 p53 Agonism Beta-lactamase Assay, Ratio, Phase 2 (AID 2283592). Summed up:
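Plated HCT116 p53-bla cells (4000/well) received compound after 5 h, then 16 h at 37C/5% CO2. CCF4-AM added, 2 h RT. Ratio of 460 to 530 nm emission taken as the p53 reporter signal.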

Assay [3] is described as follows: TOX21_p53_BLA_p3_viability: Viability Assessment in the Tox21 HCT-116 p53 Agonism Beta-lactamase Assay, Phase 3 (AID 2283593).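 Further: cells exposed to compound for 16 h before reading.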 The essentials:
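HCT116 cells, 4000/well, dosed 5 h after plating by pin transfer (217-fold dilution from DMSO stock) and incubated 16 h at 37C, 5% CO2. Viability read as ATP luminescence with CellTiter-Glo after 30 min at room temperature.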

Assay [4] has as its target Cellular tumor antigen p53 (Homo sapiens) (UniProt P04637). The experiment in a line: TOX21_p53_BLA_p3_ratio: Tox21 HCT-116 p53 Agonism Beta-lactamase Assay, Ratio, Phase 3 (AID 2283596). The essentials:
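Cells were seeded at 4000/well, rested 5 h at 37C, then dosed with DMSO compound solutions (217-fold dilution) for 16 h. CCF4-AM substrate was loaded for 2 h at room temperature, and the 460/530 nm emission ratio was fitted for gain of signal versus DMSO.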

The nature of assay [5]: TOX21_p53_BLA_p4_viability: Viability Assessment in the Tox21 HCT-116 p53 Agonism Beta-lactamase Assay, Phase 4 (AID 2283597).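 Further: hits lower the luminescence signal meaning cytotoxicity.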 The essentials: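 Readout: ATP luminescence (CellTiter-Glo), measured 30 min after reagent addition at RT. The reagent followed a 2 h CCF4-AM incubation, and the cells had been exposed to compound for 16 h at 37C.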
Assay [6] has as its target Cellular tumor antigen p53 (Homo sapiens) (UniProt P04637). Kind of assay: TOX21_p53_BLA_p5_ratio: Tox21 HCT-116 p53 Agonism Beta-lactamase Assay, Ratio, Phase 5 (AID 2283599). The essentials:
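HCT-116 p53-bla cells (4000/well) plated 5 h, dosed with compound (217-fold DMSO dilution) for 16 h at 37 C; CCF4-AM substrate 2 h at room temperature. Activity is the 460/530 nm emission ratio (405 nm excitation), fitted in gain-of-signal direction versus DMSO.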

Assay [7] is described as follows: TOX21_p53_BLA_p5_viability: Viability Assessment in the Tox21 HCT-116 p53 Agonism Beta-lactamase Assay, Phase 5 (AID 2283600). The essentials: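 Workflow: seed 4000 cells per well, wait 5 h, add compounds (DMSO, 217-fold dilution), incubate 16 h, load CCF4-AM 2 h, add CellTiter-Glo, read luminescence after 30 min.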
Assay [8] deals with Cellular tumor antigen p53 (Homo sapiens) (UniProt P04637). The experiment in a line: TOX21_p53_BLA_p4_ratio: Tox21 HCT-116 p53 Agonism Beta-lactamase Assay, Ratio, Phase 4 (AID 2283601). Summed up:
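HCT-116 p53 beta-lactamase reporter cells (4000/well) preincubated 5 h, then compound (217-fold dilution of DMSO stock) for 16 h at 37C. CCF4-AM substrate added 2 h at room temperature; 460/530 nm emission ratio fitted upward versus DMSO.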

Cellular tumor antigen p53 (Homo sapiens), sequence (P04637 whole entry, looked up): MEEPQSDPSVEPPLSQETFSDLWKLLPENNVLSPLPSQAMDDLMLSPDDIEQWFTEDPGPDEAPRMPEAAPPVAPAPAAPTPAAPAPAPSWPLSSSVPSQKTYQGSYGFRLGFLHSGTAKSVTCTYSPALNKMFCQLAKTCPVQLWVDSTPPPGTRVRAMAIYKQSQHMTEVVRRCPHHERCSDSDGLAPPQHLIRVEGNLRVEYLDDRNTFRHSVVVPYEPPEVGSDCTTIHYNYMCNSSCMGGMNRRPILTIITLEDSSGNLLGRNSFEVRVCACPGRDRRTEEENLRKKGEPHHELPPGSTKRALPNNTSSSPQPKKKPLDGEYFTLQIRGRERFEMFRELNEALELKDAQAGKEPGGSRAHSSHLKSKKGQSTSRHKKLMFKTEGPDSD

Regarding `CCCCCCCC/C=C\CCCCCCCCOCCO`, the half-maximal activity concentration (AC50) in assay [1] is 72.5 µM (active); in assay [2], 96.6 µM (active); in assay [3], 29.2 µM (active); in assay [4], 80.3 µM (active); in assay [5], 72.6 µM (active); in assay [6], 56.2 µM (active). The AC50 in assay [7] was 21.1 µM (active); in assay [8], 105 µM (active).
Take `NC(=O)NS(=O)(=O)c1ccc(N)cc1`: the result in assay [1], in assay [2], in assay [3], in assay [4], in assay [5] and in assay [6] was inactive. The call in assay [7] and in assay [8] was inactive.
For `CCCCCCCCS(=O)C(C)Cc1ccc2c(c1)OCO2` (stereo not drawn), the concentration at half-maximal activity (AC50) in assay [1] was 78.9 µM (active); in assay [2] it was 39.3 µM (active); in assay [4], 90.9 µM (active); in assay [5], 74.7 µM (active); in assay [6] it was 86.8 µM (active); in assay [7] it was 58.2 µM (active). Besides, in assay [8], the AC50 was 88.7 µM (active). The outcome in assay [3] was inactive.
Turning to `COc1c(C)c2c(c(O)c1C/C=C(\C)CCC(=O)OCCN1CCOCC1)C(=O)OC2`, the outcome in assay [1], in assay [3] and in assay [7] was inactive. Moreover, the concentration at half-maximal activity (AC50) was 0.139 µM (active) in assay [2]; 0.164 µM (active) in assay [4]; 0.805 µM (active) in assay [5]; 0.183 µM (active) in assay [6]; 0.194 µM (active) in assay [8].
`Cn1c(O)c(N=NC(N)=S)c2ccccc21`: the compound was classed as inactive in assay [1], in assay [2], in assay [3], in assay [4], in assay [5] and in assay [6]. The outcome in assay [7] and in assay [8] was inactive.
For `O=S(=O)(O)Oc1ccc(C(c2ccc(OS(=O)(=O)O)cc2)c2ccccn2)cc1`, the compound was called inactive in assay [1], in assay [2], in assay [3], in assay [4], in assay [5] and in assay [6]. For the same compound, the call in assay [7] and in assay [8] was inactive.
Regarding `CN1CCN(CCCN2c3ccccc3Sc3ccc(Cl)cc32)CC1`, the half-maximal activity concentration (AC50) was 33.8 µM (active) in assay [1]; 43.7 µM (active) in assay [2]; 34.7 µM (active) in assay [3]; 38.3 µM (active) in assay [5]; 43.3 µM (active) in assay [6]; 34.4 µM (active) in assay [7]. Besides, the AC50 in assay [8] is 43.7 µM (active). Also, the outcome in assay [4] was inactive.
Turning to `CC(C)(C)CC(C)(C)c1ccccc1O`, the AC50 was 74.6 µM (active) in assay [1]; 75.3 µM (active) in assay [2]; 68.9 µM (active) in assay [3]; 77.8 µM (active) in assay [4]; 65.9 µM (active) in assay [5]; 81.5 µM (active) in assay [6]. In addition, the concentration at half-maximal activity (AC50) in assay [7] was 68 µM (active); in assay [8] it was 81.7 µM (active).
Turning to `CCCCOc1ccc(C(=O)CCN2CCCCC2)cc1`, the compound was classed as inactive in assay [1], in assay [2], in assay [3], in assay [4], in assay [6] and in assay [7]. Also, the outcome in assay [8] was inactive. Besides, in assay [5], the AC50 was 6.37 µM (active).
As for `COc1cc(C(=O)OCCCN2CCCN(CCCOC(=O)c3cc(OC)c(OC)c(OC)c3)CC2)cc(OC)c1OC`, the result in assay [1], in assay [2], in assay [3], in assay [4], in assay [5] and in assay [6] was inactive. In addition, the call in assay [7] and in assay [8] was inactive.
With `CN1CC(=O)N/C1=N/C(=O)Nc1cccc(Cl)c1`, the outcome in assay [1], in assay [2], in assay [3], in assay [4], in assay [5] and in assay [6] was inactive. The outcome in assay [7] and in assay [8] was inactive.
For the compound `CC1=C[C@H](O)CC(C)(C)[C@H]1/C=C/C(C)=C/C=C/C(C)=C/C=C/C=C(C)/C=C/C=C(C)/C=C/C1=C(C)C[C@@H](O)CC1(C)C`, the compound was classed as inactive in assay [1], in assay [2] and in assay [3]. Also, the concentration at half-maximal activity (AC50) in assay [4] was 39.9 µM (active); in assay [5], 35.3 µM (active); in assay [6], 38.4 µM (active); in assay [7] it was 43 µM (active); in assay [8], 34.8 µM (active).
In the case of `Cc1ccc(-n2nc(C(C)(C)C)cc2NC(=O)Nc2ccc(OCCN3CCOCC3)c3ccccc23)cc1`, the compound was called inactive in assay [1], in assay [2], in assay [3], in assay [4], in assay [5] and in assay [6]. Moreover, the compound was classed as inactive in assay [7] and in assay [8].
As to `O=S(=O)(O)c1ccc(O)cc1`, the compound was called inactive in assay [1], in assay [2], in assay [3], in assay [4], in assay [5] and in assay [6]. Further, the compound was called inactive in assay [7] and in assay [8].
As to `C=C1/C(=C\C=C2/CCC[C@]3(C)[C@@H]([C@H](C)CCCC(C)C)CC[C@@H]23)C[C@@H](O)C[C@@H]1O`, the outcome in assay [1], in assay [5], in assay [6], in assay [7] and in assay [8] was inactive. Also, the AC50 in assay [2] was 20.7 µM (active); in assay [3], 37.1 µM (active); in assay [4] it was 40 µM (active).
As to `CC(C)OC(=O)OCOP(=O)(CO[C@H](C)Cn1cnc2c(N)ncnc21)OCOC(=O)OC(C)C`, the result in assay [1], in assay [2], in assay [3], in assay [4], in assay [5] and in assay [6] was inactive. Further, the outcome in assay [7] and in assay [8] was inactive.
As for `CCO[Si](CCCCl)(OCC)OCC`, the outcome in assay [1], in assay [3], in assay [5], in assay [6], in assay [7] and in assay [8] was inactive. Further, the AC50 in assay [2] was 87.7 µM (active); in assay [4], 86.2 µM (active).
For the compound `C[N+]1(CC2COC(c3ccccc3)(C3CCCCC3)O2)CCCCC1` (stereo not drawn), the call in assay [1], in assay [2], in assay [3], in assay [4], in assay [5] and in assay [6] was inactive. Also, the call in assay [7] and in assay [8] was inactive.
For `CC(=O)OC(OC(C)=O)c1ccc([N+](=O)[O-])o1`, the AC50 in assay [1] was 74.3 µM (active); in assay [3], 74.1 µM (active); in assay [5] it was 74.8 µM (active); in assay [7], 88 µM (active). For the same compound, the outcome in assay [2], in assay [4], in assay [6] and in assay [8] was inactive.
For the compound `CC(NCCC(c1ccccc1)c1ccccc1)c1ccccc1` (stereo not drawn), the AC50 in assay [1] is 26.6 µM (active); in assay [2], 33.9 µM (active); in assay [5], 32.5 µM (active); in assay [6], 35.8 µM (active); in assay [8] it was 39.4 µM (active). Also, the compound was classed as inactive in assay [3], in assay [4] and in assay [7].
In the case of `CSc1ccc(/C=C2/C(C)=C(CC(=O)O)c3cc(F)ccc32)cc1`, the half-maximal activity concentration (AC50) in assay [1] was 22.4 µM (active); in assay [3], 41.1 µM (active); in assay [5], 23.1 µM (active); in assay [6] it was 19.7 µM (active); in assay [7], 36.4 µM (active). In addition, the outcome in assay [2], in assay [4] and in assay [8] was inactive.

Broadly, the AC50 is the concentration giving half of the maximal activity seen.
